In the antibiotic and cytotoxicity screens of Wong et al. (2023):
The campaign covered roughly 39,000 compounds. About 3,300 (8.5%) were called active. The full list was thinned out, with actives kept by preference.

What follows are molecules tested on HepG2 (assay: cytotoxicity call (relative viability < 0.9)). Conditions: 10 µM.

| Compound | cytotoxicity call |
| --- | --- |
| COc1ccc(OC(=O)N(C)C[C@@H]2OCc3ccccc3-c3c(n(C)c4ccccc34)C(=O)N([C@H](C)CO)C[C@H]2C)cc1 | inactive |
| CC(=O)Oc1ccc(C=Cc2cc(OC(C)=O)cc(OC(C)=O)c2)cc1 | inactive |
| O=C(c1ccccc1)C12CN3CN(CN(C3)C1)C2 | inactive |
| CC(C)(CN)CNc1ccc([N+](=O)[O-])c2cccnc12 | active |
| CCOC1OC2OC3(C)CCC4C(C)CCC(C1C)C24OO3 (centres undefined) | active |
| CC[C@@H](N)[C@@H](O)c1ccc(O)c(O)c1 | inactive |
| C[C@@H]1CN([C@@H](C)CO)C(=O)c2cc(NC(=O)Nc3ccccc3)ccc2O[C@@H](C)CCCCO[C@H]1CN(C)C(=O)Oc1ccccc1 | inactive |
| c1cncc(N2CCNCC2)c1 | inactive |
| C[C@H]1CN([C@@H](C)CO)C(=O)c2c(c3ccccc3n2C)-c2ccccc2CO[C@@H]1CN(C)C(=O)Oc1ccccc1 | inactive |
| C=CCOC(=O)[C@@H]1[C@H](C(=O)OC)N(C)[C@@H](c2ccccc2)[C@]12C(=O)Nc1ccc(I)cc12 | inactive |
| COc1ccc(OC(=O)N(C)C[C@@H]2OCc3ccccc3-c3c(n(C)c4ccccc34)C(=O)N([C@@H](C)CO)C[C@@H]2C)cc1 | inactive |
| CC12CCC(=O)C=C1C=CC1C2CCC2(C)C1CCC2(O)CCC(=O)[O-].[K+] (centres undefined) | inactive |
| O=C(NCNC(=O)N[C@H]1C(=O)NC(=O)N1CO)N[C@H]1C(=O)NC(=O)N1CO | inactive |
| COC(=O)[C@H]1[C@H](CO)[C@H]2Cn3c(ccc(C4=CCCC4)c3=O)[C@@H]1N2S(=O)(=O)c1cn(C)cn1 | inactive |
| Nc1nnns1 | inactive |
| CCOC(=O)c1c(CN2CCN(Cc3ccccc3)CC2)n(Cc2ccccc2)c2cc(Br)c(O)cc12 | inactive |
| N=C(N)/N=C(\N)Nc1ccc(Cl)cc1 | inactive |
| CCOCC(=O)N1C[C@H]2CNC[C@H]2C1 | inactive |
| CC12CCC3C(CC=C4CC(O)CCC43C)C1CCC2=O (centres undefined) | inactive |
| NC(=O)C12CC(CN1)C2 | inactive |
| Oc1ccc(Cl)cc1Cc1cc(Cl)ccc1O | active |
| COC(=O)[C@]1(Cc2ccccc2CN=[N+]=[N-])N=C(c2ccc(OCCCO)cc2)O[C@@H]1c1ccccc1N=[N+]=[N-] | active |

| Compound | cytotoxicity call |
| --- | --- |
| CC(=O)c1c(O)c(C)c(O)c(Cc2c(O)c3c(c(C(=O)/C=C/c4ccccc4)c2O)OC(C)(C)C=C3)c1O | inactive |
| O=C([C@H]1CCCO1)N1CCCN2CCC[C@H]2C1 | inactive |
| CCC1(c2ccccc2)C(=O)NC(=O)NC1=O | inactive |
| COc1cc2c(cc1C=O)OCO2 | inactive |
| Nc1ccc(Cl)cc1Cl | inactive |
| C[C@@H]1CN([C@@H](C)CO)C(=O)CCCn2nncc2CO[C@H]1CN(C)C(=O)Oc1ccc2ccccc2c1 | inactive |
| C[C@@H]1CN([C@@H](C)CO)C(=O)CCCn2cc(nn2)CO[C@H]1CN(C)C(=O)Oc1cccc2ccccc12 | inactive |
| CN1CCc2cc([C@H](CN)N(C)C)ccc21 | inactive |
| N#[N+]CC(=O)OC[C@H](N)C(=O)O | inactive |
| C[C@@H]1CN([C@@H](C)CO)C(=O)CCCn2nncc2CO[C@@H]1CN(C)C(=O)Oc1ccc2ccccc2c1 | inactive |
| CCNC(=O)[C@H]1O[C@H](n2cnc3c(N)ncnc32)[C@@H](O)[C@@H]1O | inactive |
| COC(C)(C)CCC[C@H](C)C/C=C/C(C)=C/C(=O)OC(C)C | inactive |
| CN1C[C@@H]2c3nc(N(C)C)ncc3CS(=O)(=O)[C@H]2C1 | inactive |
| CC(C(O)c1ccccc1)N(C)C (centres undefined) | inactive |
| CN1[C@@H]2CC[C@H]1CNC(=O)C2 | inactive |
| NCCc1cc(O)c(O)cc1O | inactive |
| NCCc1ccc([N+](=O)[O-])cc1 | inactive |
| C[C@H]1O[C@H](C[N+](C)(C)C)C[C@@H]1O | inactive |
| CC(COc1ccc(Oc2ccccc2)cc1)Oc1ccccn1 (centres undefined) | inactive |
| O=C(CCCN1CCC2(CC1)C(=O)N(Cc1cccc(F)c1)CN2c1ccccc1)c1ccc(F)cc1 | active |
| CC(C)=CCCC1(C)C=Cc2c(O)c3c(c(CC=C(C)C)c2O1)OC12C(=CC4CC1C(C)(C)OC2(CC=C(C)C(=O)O)C4=O)C3=O (centres undefined) | active |
| CC(C)[C@H]1CN2CCC[C@H]2[C@@]2(O)O[C@](CC(=O)[C@@H]3C=C4c5cccc6[nH]cc(c56)C[C@H]4N(C)C3)(C(C)C)C(=O)N12 | inactive |

| Compound | cytotoxicity call |
| --- | --- |
| CNC(=O)CN1CCOCC12CCN(c1cc(OC)ncn1)CC2 | inactive |
| CC1CCC2(NC1)OC1CC3C4CC=C5CC(O)CCC5(C)C4CCC3(C)C1C2C (centres undefined) | inactive |
| COc1cccc(C2(O)CCCCC2CN(C)C)c1.Cl (centres undefined) | inactive |
| Cl.NNCc1ccccc1 | inactive |
| O=C1C=C2C=CC3CC2(O1)C1CCCCN31 (centres undefined) | active |
| CC(=O)Nc1ccc(Cl)cc1C | inactive |
| CCn1cc2nc(N3CCNCC3)[nH]cc-2c1=O | inactive |
| COc1ccc2cc(CCN)c(=O)[nH]c2c1 | inactive |
| C[C@H](CO)N1C[C@H](C)[C@H](CN(C)C(=O)Oc2ccc3ccccc3c2)OCc2cn(nn2)CCCC1=O | inactive |
| O[C@@H]1[C@@H]2C[C@H]3[C@H]1N[C@@H]1C[C@@H]2[C@@H]3[C@H]1O | inactive |
| CC1(C)C(=O)C2OC2C2(C)C1CC(O)C1(C)C2CCC2(C)C(c3ccoc3)OC(=O)C3OC321 (stereo not drawn) [1,2alpha-EPOXYDEACETOXYDIHYDROGEDUNIN ] | inactive |
| O=C1C=CC(=O)c2c(O)cccc21 | active |
| C[C@@H]1CN([C@@H](C)CO)C(=O)CCCn2cc(nn2)CO[C@@H]1CN(C)C(=O)Oc1cccc2ccccc12 | inactive |
| CCn1cnc2c(Nc3cccc(Cl)c3)nc(N[C@@H]3CCCC[C@@H]3N)nc21 | active |
| COC(=O)C1CC(OC(C)=O)C(=O)C2C1(C)CCC1C(=O)OC(c3ccoc3)CC12C (centres undefined) | inactive |
| Oc1ccc(Cl)cc1 | inactive |
| Cc1cccc(CC2(N)CC2)c1 | inactive |
| Br.CN1C2CC(OC(=O)C(CO)c3ccccc3)CC1C1OC12 (centres undefined) | inactive |
| Cc1noc(C)c1C(=O)N1C[C@@H]2CCN[C@@H]2C1 | inactive |
| O=C1NC(=S)NC(=O)C1CN1CCOCC1 | inactive |
